Assay results: the supplement of paper PMC10849652
About 7,900 targets were measured; listed, in parts, are those with a hit and a random draw of the rest. About 0.6% of all pairs of compound and target were hits. Values without a mark were called inactive.

Experiments:
Assay in all cases: log2 fold change, soluble protein after heating vs DMSO (PISA); higher = thermal stabilisation; K562 cells, 10 uM, 30 min; active = over 0.2 and 3.5 SD of the protein, either way, in both replicates (recomputed)
saracatinib = compound: CN1CCN(CCOc2cc(OC3CCOCC3)c3c(Nc4c(Cl)ccc5c4OCO5)ncnc3c2)CC1 [saracatinib]
In short: (§1)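 For each measurement, 10 μM compound was applied for 30 min to K562 cells at 2×10^6 cells/mL. Aliquots were heated for 3 min across 48°C-58°C, pooled, and extracted in PBS with 0.5% NP-40 at 4°C; the supernatant after 21,000xg for 90 min was soluble protein. This was quantified by TMTpro 16plex LC-MS/MS with channel sums equalised, and thermal stability was reported relative to control samples from duplicates, on a log2 fold-change scale.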

alvocidib = compound: CN1CC[C@H](c2c(O)cc(O)c3c(=O)cc(-c4ccccc4Cl)oc23)[C@H](O)C1 [alvocidib]
In short: as §1

Tubastatin A = compound: CN1CCc2c(c3ccccc3n2Cc2ccc(C(=O)NO)cc2)C1 [Tubastatin A]
In short: as §1

[1] = compound: CNC(=O)C1=CC=CC=C1NC2=NC(=NC=C2Cl)NC3=C(C=C(C=C3)N4CCOCC4)OC
In short: as §1

defactinib = compound: CNC(=O)c1ccc(Nc2ncc(C(F)(F)F)c(NCc3nccnc3N(C)S(C)(=O)=O)n2)cc1 [defactinib]
In short: as §1

rucaparib = compound: CNCc1ccc(-c2[nH]c3cc(F)cc4c3c2CCNC4=O)cc1 [rucaparib]
In short: as §1

[2] = compound: CNc1nc(-c2ccc3c(N)n[nH]c3c2)cc(N2C[C@@H](C(=O)NC3CCCCC3)CC[C@H]2C)n1
In short: as §1

encorafenib = compound: COC(=O)N[C@@H](C)CNc1nccc(-c2cn(C(C)C)nc2-c2cc(Cl)cc(NS(C)(=O)=O)c2F)n1 [encorafenib]
In short: as §1

[3] = compound: COC(=O)[C@H](CCSC)NC(=O)C1=C(C=C(C=C1)NC[C@H](CS)N)C2=CC=CC=C2
In short: as §1

[4] = compound: COC1=CC=C(C=C1)CN2C=CC3=C2C=C(C=C3)C(=O)NO
In short: as §1

zotarolimus = compound: CO[C@H]1C[C@@H]2CC[C@@H](C)[C@@](O)(O2)C(=O)C(=O)N2CCCC[C@H]2C(=O)O[C@H]([C@H](C)C[C@@H]2CC[C@H](n3cnnn3)[C@H](OC)C2)CC(=O)[C@H](C)/C=C(\C)[C@@H](O)[C@@H](OC)C(=O)[C@H](C)C[C@H](C)/C=C/C=C/C=C/1C [zotarolimus]
In short: as §1

idasanutlin = compound: COc1cc(C(=O)O)ccc1NC(=O)[C@@H]1N[C@@H](CC(C)(C)C)[C@](C#N)(c2ccc(Cl)cc2F)[C@H]1c1cccc(Cl)c1F [idasanutlin]
In short: as §1

alisertib = compound: COc1cc(Nc2ncc3c(n2)-c2ccc(Cl)cc2C(c2c(F)cccc2OC)=NC3)ccc1C(=O)O [alisertib]
In short: as §1

[5] = compound: COc1cc2nc(-c3cc(F)ccc3O)nc(N[C@@H]3CNC[C@H]3C(C)(C)O)c2cc1OC
In short: as §1

[6] = compound: COc1cccc2cc(-c3nc([C@H]4CC[C@H](C(=O)O)CC4)n4ncnc(N)c34)[nH]c12
In short: as §1

lapatinib = compound: CS(=O)(=O)CCNCc1ccc(-c2ccc3ncnc(Nc4ccc(OCc5cccc(F)c5)c(Cl)c4)c3c2)o1 [lapatinib]
In short: as §1

pictilisib = compound: CS(=O)(=O)N1CCN(Cc2cc3nc(-c4cccc5[nH]ncc45)nc(N4CCOCC4)c3s2)CC1 [pictilisib]
In short: as §1

sotrastaurin = compound: CN1CCN(c2nc(C3=C(c4c[nH]c5ccccc45)C(=O)NC3=O)c3ccccc3n2)CC1 [sotrastaurin]
In short: as §1

filanesib = compound: CON(C)C(=O)N1N=C(c2cc(F)ccc2F)S[C@@]1(CCCN)c1ccccc1 [filanesib]
In short: as §1

gefitinib = compound: COc1cc2ncnc(Nc3ccc(F)c(Cl)c3)c2cc1OCCCN1CCOCC1 [gefitinib]
In short: as §1

UniProt Q86V48, sequence (Q86V48 whole entry, looked up): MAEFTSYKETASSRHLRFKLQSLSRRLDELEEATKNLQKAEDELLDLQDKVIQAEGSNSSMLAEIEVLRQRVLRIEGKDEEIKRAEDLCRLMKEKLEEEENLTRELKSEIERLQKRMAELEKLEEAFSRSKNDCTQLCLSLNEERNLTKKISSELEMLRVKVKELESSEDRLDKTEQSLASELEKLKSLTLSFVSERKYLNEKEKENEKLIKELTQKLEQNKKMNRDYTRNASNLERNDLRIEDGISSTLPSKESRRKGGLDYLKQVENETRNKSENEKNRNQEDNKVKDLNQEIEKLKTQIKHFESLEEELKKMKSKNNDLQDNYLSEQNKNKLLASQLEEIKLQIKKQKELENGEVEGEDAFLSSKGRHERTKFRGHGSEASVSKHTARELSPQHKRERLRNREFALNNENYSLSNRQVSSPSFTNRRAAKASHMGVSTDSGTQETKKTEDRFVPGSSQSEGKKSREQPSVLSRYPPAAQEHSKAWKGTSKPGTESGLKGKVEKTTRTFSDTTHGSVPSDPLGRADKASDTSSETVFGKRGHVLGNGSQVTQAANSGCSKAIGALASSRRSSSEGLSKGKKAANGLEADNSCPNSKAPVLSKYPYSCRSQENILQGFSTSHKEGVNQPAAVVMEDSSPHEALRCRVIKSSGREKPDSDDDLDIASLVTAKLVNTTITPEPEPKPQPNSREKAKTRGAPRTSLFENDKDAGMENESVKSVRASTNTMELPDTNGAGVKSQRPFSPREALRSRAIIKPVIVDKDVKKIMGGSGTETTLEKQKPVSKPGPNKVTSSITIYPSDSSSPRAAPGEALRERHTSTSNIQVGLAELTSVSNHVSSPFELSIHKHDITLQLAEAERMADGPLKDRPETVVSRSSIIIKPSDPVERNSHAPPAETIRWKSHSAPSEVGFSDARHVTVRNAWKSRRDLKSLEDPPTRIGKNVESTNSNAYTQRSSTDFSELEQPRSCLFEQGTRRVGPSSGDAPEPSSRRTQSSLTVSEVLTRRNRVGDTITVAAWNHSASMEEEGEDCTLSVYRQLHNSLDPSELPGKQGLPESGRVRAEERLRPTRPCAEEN
UniProt Q14680, sequence (Q14680 whole entry, looked up): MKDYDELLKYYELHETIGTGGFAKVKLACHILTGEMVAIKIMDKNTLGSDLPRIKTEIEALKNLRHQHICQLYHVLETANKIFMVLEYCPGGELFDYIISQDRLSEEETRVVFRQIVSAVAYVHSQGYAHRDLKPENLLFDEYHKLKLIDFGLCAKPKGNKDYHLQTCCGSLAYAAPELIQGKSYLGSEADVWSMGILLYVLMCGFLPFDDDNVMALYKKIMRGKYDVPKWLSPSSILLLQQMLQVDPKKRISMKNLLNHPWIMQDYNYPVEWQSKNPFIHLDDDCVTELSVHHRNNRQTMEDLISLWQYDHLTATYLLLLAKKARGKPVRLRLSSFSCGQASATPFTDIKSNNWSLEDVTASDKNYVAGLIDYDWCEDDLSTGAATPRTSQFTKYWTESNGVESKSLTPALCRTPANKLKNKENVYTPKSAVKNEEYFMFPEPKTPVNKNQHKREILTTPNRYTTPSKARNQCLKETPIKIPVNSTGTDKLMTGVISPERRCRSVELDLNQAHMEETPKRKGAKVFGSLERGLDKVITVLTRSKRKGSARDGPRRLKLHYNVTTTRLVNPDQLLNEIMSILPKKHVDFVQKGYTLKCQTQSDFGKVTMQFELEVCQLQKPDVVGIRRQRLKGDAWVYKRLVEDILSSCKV
UniProt Q32MZ4, sequence (Q32MZ4 whole entry, looked up): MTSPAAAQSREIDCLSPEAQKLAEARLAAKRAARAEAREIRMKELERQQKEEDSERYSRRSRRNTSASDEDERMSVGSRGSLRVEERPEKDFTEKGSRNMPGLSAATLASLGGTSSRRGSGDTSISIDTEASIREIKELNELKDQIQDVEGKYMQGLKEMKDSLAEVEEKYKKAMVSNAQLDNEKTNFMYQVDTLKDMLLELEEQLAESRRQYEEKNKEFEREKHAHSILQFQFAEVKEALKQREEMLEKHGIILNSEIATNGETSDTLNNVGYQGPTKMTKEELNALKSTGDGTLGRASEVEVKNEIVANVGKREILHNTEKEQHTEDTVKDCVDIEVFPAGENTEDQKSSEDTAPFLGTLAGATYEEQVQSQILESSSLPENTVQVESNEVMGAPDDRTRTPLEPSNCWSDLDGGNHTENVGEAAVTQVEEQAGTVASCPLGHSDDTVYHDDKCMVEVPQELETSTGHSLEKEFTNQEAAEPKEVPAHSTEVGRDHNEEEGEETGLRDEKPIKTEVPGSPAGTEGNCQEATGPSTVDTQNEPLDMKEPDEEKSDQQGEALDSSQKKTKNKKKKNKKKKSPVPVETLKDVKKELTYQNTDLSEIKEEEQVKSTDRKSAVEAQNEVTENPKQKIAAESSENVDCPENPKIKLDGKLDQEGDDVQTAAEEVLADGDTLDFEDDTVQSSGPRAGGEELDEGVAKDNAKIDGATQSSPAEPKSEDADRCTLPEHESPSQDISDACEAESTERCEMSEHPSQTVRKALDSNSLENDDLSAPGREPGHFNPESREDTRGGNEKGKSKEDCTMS
UniProt Q12851, sequence (Q12851 whole entry, looked up): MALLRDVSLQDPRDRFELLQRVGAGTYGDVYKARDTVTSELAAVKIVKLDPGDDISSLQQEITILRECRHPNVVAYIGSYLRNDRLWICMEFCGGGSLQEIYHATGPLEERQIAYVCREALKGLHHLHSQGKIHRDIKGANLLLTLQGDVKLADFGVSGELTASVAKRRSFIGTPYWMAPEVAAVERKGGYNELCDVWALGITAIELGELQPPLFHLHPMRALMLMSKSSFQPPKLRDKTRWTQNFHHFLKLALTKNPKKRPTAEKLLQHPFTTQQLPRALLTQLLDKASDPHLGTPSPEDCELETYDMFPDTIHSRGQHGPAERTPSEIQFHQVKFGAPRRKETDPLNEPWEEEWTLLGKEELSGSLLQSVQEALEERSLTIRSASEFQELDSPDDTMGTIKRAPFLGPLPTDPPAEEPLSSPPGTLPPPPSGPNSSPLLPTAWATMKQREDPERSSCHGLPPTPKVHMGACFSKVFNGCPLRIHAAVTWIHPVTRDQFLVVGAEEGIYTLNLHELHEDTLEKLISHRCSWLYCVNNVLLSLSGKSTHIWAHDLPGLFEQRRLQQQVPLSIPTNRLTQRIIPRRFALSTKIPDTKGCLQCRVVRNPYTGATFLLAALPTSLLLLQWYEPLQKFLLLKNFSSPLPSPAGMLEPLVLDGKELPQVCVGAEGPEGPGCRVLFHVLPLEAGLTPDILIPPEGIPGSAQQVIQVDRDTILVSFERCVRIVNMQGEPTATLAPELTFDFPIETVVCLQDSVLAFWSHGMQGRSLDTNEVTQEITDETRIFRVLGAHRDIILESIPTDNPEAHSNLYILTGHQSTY
UniProt P24592, sequence (P24592 whole entry, looked up): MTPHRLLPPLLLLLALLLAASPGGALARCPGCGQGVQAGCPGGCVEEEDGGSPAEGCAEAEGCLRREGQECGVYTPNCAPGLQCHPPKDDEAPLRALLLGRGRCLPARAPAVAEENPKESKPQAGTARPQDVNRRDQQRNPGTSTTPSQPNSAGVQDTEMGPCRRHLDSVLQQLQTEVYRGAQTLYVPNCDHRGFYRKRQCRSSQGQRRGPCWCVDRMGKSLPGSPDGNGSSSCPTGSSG
UniProt P28300, sequence (P28300 whole entry, looked up): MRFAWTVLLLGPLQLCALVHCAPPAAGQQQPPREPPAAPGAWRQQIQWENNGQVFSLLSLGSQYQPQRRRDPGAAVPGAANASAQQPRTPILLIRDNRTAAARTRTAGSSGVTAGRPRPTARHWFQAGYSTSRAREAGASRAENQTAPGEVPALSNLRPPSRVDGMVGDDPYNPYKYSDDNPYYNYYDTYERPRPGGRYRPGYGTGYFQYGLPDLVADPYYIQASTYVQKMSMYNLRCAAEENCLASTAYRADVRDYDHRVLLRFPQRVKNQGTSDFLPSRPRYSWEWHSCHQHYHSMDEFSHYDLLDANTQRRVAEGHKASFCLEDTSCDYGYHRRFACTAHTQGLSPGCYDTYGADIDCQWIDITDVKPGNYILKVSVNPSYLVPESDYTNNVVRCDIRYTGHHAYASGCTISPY
UniProt Q7L590, sequence (Q7L590 whole entry, looked up): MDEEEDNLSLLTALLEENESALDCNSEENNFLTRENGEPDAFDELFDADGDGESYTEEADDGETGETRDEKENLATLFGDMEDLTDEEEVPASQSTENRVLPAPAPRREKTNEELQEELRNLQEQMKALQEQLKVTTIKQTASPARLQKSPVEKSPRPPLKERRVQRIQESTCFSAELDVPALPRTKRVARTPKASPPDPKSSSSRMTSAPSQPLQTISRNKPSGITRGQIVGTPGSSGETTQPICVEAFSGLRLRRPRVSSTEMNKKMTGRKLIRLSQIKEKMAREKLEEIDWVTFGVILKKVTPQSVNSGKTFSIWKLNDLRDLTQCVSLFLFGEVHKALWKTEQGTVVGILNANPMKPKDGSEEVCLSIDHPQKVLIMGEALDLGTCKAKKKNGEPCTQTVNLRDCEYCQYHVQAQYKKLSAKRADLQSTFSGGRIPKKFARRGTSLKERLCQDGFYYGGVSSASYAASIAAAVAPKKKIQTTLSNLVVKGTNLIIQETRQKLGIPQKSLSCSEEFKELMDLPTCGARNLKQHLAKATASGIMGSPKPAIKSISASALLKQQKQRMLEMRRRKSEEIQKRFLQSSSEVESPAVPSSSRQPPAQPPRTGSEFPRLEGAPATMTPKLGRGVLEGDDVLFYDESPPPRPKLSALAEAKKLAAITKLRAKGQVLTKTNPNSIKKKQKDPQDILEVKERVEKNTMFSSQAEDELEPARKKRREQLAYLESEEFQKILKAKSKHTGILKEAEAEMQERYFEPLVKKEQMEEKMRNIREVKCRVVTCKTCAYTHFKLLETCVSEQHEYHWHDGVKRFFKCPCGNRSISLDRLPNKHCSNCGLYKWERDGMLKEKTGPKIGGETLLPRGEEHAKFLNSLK

Target	log2 fold change (saracatinib)	log2 fold change (alvocidib)	log2 fold change (Tubastatin A)	log2 fold change [1]	log2 fold change (defactinib)	log2 fold change (rucaparib)	log2 fold change [2]	log2 fold change (encorafenib)	log2 fold change [3]	log2 fold change [4]	log2 fold change (zotarolimus)	log2 fold change (idasanutlin)	log2 fold change (alisertib)	log2 fold change [5]	log2 fold change [6]	log2 fold change (lapatinib)	log2 fold change (pictilisib)	log2 fold change (sotrastaurin)	log2 fold change (filanesib)	log2 fold change (gefitinib)
MFSD8 (UniProt Q8NHS3)	0.078	-0.044	0.023	-0.003	-0.008	0.039	-0.053	0.012	0.003	-0.236	-0.062	-0.019	0.059	-0.07	0.054	0.025	0.079			
KMT2C isoform 3 (UniProt Q8NEZ4)	-0.026	-0.084	-0.029	0.009	-0.043	-0.043	-0.046	-0.012	0.035		-0.028	0.012	-0.028		-0.027		0.229	-0.02	0.029	0.058
MED12 isoform 2 (UniProt Q93074)	0.072		0.32	0.303		0.137	0.102	0.145		0.093		0.103	0.214	-0.09	0.007	0.028	-0.113	-0.09	0.256	0.024
MELK (UniProt Q14680)	-0.005	0.011	0.074	-0.347		0.125	0.196	0.06		0.072	-0.019	0.061		-3.59 (active)		-0.006	-0.079	0.166	-0.116	0.253
MAGEA8 (UniProt P43361)	-0.006	-0.022	0.101	0.123	-0.267	-0.012	-0.092	0.038	-0.038	0.061	0.108	0.002		0.057		-0.032	0.145			-0.069
MED8 isoform 2 (UniProt Q96G25)	0.003	0.007		0.039	-0.031	0.04	-0.131	-0.024	0.141	-0.11	-0.004	0.095	-0.088	-0.154	-0.041	0.058		0.044	0.033	-0.034
MFAP3 (UniProt P55082)	0.088		0.068		0.306		0.002		-0.189			0.192						0.019	-0.092	
LUZP1 (UniProt Q86V48)	0.075	0.229	0.13	-0.022	-0.498		0.002		-0.209	-0.08	-0.059	0.03	-0.081	-0.036	-0.117	0.041	0.07	-0.088	0.552 (active)	0.051
MED29 (UniProt Q9NX70)	-0.033			0.004			0.001					0.1	-0.571	-0.77 (active)	0.115	-0.028				0.058
LRRFIP1 isoform 4 (UniProt Q32MZ4)	0.008	0.481		-0.111			-0.089			-0.061	0.202	0.108					-0.046			
LOX (UniProt P28300)				-0.303									-0.111		0.146					-0.391
LSR (UniProt M0QZL9)					0.065				-0.249									0.042	0.168	
MAP3K20 isoform 2 (UniProt Q9NYL2)			0.093	-0.024						0.044		0.407		0.036	-0.242	-0.121		0.059	0.068	-0.003
MAP4K5 (UniProt Q9Y4K4)		0.072	0.113	-0.02	-0.02	-0.08		0.082	-0.041	0.01	0.021	0.067	0.134	0.224	0.011	0.15	0.012		-0.083	-0.011
MARCHF3 (UniProt Q86UD3)						0		0.097						0.027		-0.033		-0.055	-0.272	-0.195
MCM10 (UniProt Q7L590)			-0.017	0.014	0.018	-0.021		-0.049	-0.007	0.303			-0.097	-0.103	0.1	0.204	-0.118	-0.09	-0.192	-0.014
LMNA isoform 2 (UniProt P02545)			0.052																	
IPP (UniProt Q9Y573)												0.051								
IGFBP6 (UniProt P24592)	0.011	0.136			0.144		-0.094		0.055		-1.03 (active)	0.776 (active)								
MAP4K2 (UniProt Q12851)		-0.076	0.076			-0.003		0.066		0.02	-0.083			0.426		-0.011		-0.184	-0.143	0.034
LDLRAP1 (UniProt Q5SW96)				-0.014						0.023										
